High-throughput results (PubChem BioAssay)
Sampled rows, rich in hits. Any-hit rate of the full collection: about 6.6%.
HepG2 viability – HepG2 cytotoxicity, counter-screen for TGF-b inhibitors. HepG2 CAGA-GFP viability, ATP luminescence, 18 h. Potency, µM (titrated, usually from 46.1 µM), for inactives: at the highest dose activity change, negative = cytotoxicity, usual class: cytotoxic. 410,000 compounds, 0.76% hits
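CellTiter-Glo luminescence gave cytotoxicity after 18 hours at 37 degrees C. The cells were HepG2 CAGA-GFP in 1% FBS DMEM, stimulated with 500 pg/mL TGF-beta after compound addition. %Activity was normalised to no-cell wells (complete cell-killing) and DMSO (no toxicity), and curves were fitted and classified.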
HT1080 IDH1KD tx – kills HT-1080 cells with IDH1 knockdown | Potency, µM (series often up to 46.1 µM), without a hit: at the highest dose activity, negative = toxicity, most hits filed as cytotoxic | 360,000 compounds, 2% hits | HT-1080 IDH1 knockdown viability, ATP luminescence, 48 h;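 note: 0% = DMSO wells and -100% = cell-free medium wells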
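Cytotoxicity counter-line: IDH1KD HT-1080, 48 h, CellTiter-Glo. Curves classed by r2, magnitude and activity.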
TGFb inhibitor – blocks TGF-b signaling. HepG2 CAGA-GFP TGF-b/SMAD3 reporter, GFP fluorescence, 18 h; TGF-beta stimulated, 500 pg/mL final. Potency, µM (doses to about 46.1 µM), inactives show top-dose activity, negative = inhibition, hits mostly inhibitors. 410,000 compounds, 1.2% hits; note: % is set by controls: 0 for no effect and ±100 for the full control effect; nearly all actives have a fitted effect of over 65% in size
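Inhibition of TGF-beta-driven CAGA-GFP reporter expression in HEPG2 cells is measured by cellular GFP fluorescence after 18 h stimulation with 500 pg/mL recombinant TGF-beta in 1% FBS medium at 37 degrees C.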
KB-V1 MDR tox – KB-V1 MDR subline cytotoxicity; 400,000 compounds, 3.4% hits; KB-V1 MDR cells viability, CellTiter-Glo, 72 h; AID 1347076; Potency, µM (titrated, usually from 46.1 µM), hits mostly cytotoxic; note: % is set by controls: 0 for no effect and ±100 for the full control effect; nearly all actives have a fitted effect of over 60% in size
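Following 72 h at 37 degrees C with compound, KB-V1 cell viability was read by CellTiter-Glo luminescence, medium being phenol-red-free DMEM plus 10% FBS; concentration-response parameters came from normalized, curve-fitted qHTS data.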
HT1080NT lethal – kills 2HG-producing HT-1080-NT fibrosarcoma cells | HT-1080-NT fibrosarcoma viability, CellTiter-Glo ATP luminescence, 48 h | Potency, µM (titrated, usually from 46.1 µM), inactives show at the top dose activity, negative = less viability, most hits filed as cytotoxic | 360,000 compounds, 1.6% hits | AID 686970;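 note: NT is the 2HG producing partner of a matched IDH1 knockdown line; 0% = DMSO-treated cells and -100% = media-only wells without cells; nearly all actives have a fitted effect of over 55% in size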
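750 cells/well, RPMI + 5% FBS; 2 h settle, compound pin-transfer, 48 h at 37 degrees C. CellTiter-Glo 10 min RT, luminescence. Normalized to DMSO and media-only wells.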
KB-3-1 tox – KB-3-1 parental cell cytotoxicity. KB-3-1 viability, CellTiter-Glo ATP luminescence, 72 h. Potency, µM (top dose mostly 46.1 µM), usual class: cytotoxic. 400,000 compounds, 1.4% hits. AID 1347075; note: % is set by controls: 0 for no effect and ±100 for the full control effect; nearly all actives have a fitted effect of over 60% in size
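Multi-concentration cytotoxicity screen in KB-3-1 cells grown in DMEM lacking phenol red with 10% FBS. After 72 h at 37 °C with compound, ATP-dependent luminescence was recorded.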
* marks the source's active call; other numbers are inactive results; i = inactive; ? = inconclusive; / = not tested or not shown; [ ] = remark or other dose. Calls come from the whole dose curve; as a rule, active = well fitted curve in the direction sought with a large enough effect; inconclusive = small, poorly fitted or top-dose-only effect, or another doubt; inactive = no such curve, though single readings can be large; an effect the other way counts as inactive or inconclusive. Potency is the fitted concentration of half-maximal effect.

SMILES	HepG2 viability	HT1080 IDH1KD tx	TGFb inhibitor	KB-V1 MDR tox	HT1080NT lethal	KB-3-1 tox
CCCn1c(-c2ccccc2)cc(SC)c(C#N)c1=O	-1%	-6%	10%	i	-2%	i
CCOC(=O)C1=C(C)n2c(s/c(=C/c3cccc([N+](=O)[O-])c3)c2=O)=NC1c1ccc(O)c(OC)c1 (centres undefined)	-22%	?	25%	18µM*	-15%	?
CCC(Cc1ccccc1)NC(=O)Cn1ncc2c3ccccc3n(Cc3ccccc3)c2c1=O (centres undefined)	0%	/	-12%	i	/	i
CC(C)C(=O)OCc1cc(=O)n2nc(C3CC3)sc2n1	-8%	/	-36%	i	/	i
Cc1cnc(NC(=O)c2cc3c(C)nn(-c4ccccc4)c3s2)s1	-10%	?	-8%	i	11µM*	i
Cc1ccc(OCCCC(=O)NCc2ccco2)cc1	9%	18%	?	i	13%	i
O=C(NCc1ccc2c(c1)OCO2)c1ccc(Cl)c(S(=O)(=O)NCc2ccccc2)c1	-19%	-15%	-6%	23µM*	2%	i
O=C(Nc1cnccn1)Nc1ccccc1Cl	-1%	13%	9%	9.2µM*	27%	?
COC(=O)N/N=C/c1cc(Cl)cc(Cl)c1OCc1ccc(F)cc1	-24%	7%	-11%	23µM*	-5%	i
CCOC(=O)c1nnc2c(-c3ccc(Cl)cc3)c(C)nn2c1C	-3%	/	0%	?	/	i
CCCC(=O)N1CCN(c2ccc(NC(=O)c3ccc(OCC)c([N+](=O)[O-])c3)cc2)CC1	2%	-16%	0%	12µM*	-16%	i
CCOC(=O)c1c(-c2ccccc2Cl)csc1NC(=O)c1cc(S(=O)(=O)N2CCOCC2)ccc1C	9%	1%	-5%	10µM*	2%	i
CCCc1cc(=O)oc2cc(C)c3c(-c4ccccc4)coc3c12	-24%	/	-1%	?	/	i
COCCCNC(=S)N/N=C/c1ccccc1O	-57%	-6%	1.8µM*	?	-2%	?
CCN(CC)S(=O)(=O)c1ccc(C(=O)NCCSc2c(-c3ccc(C)cc3)[nH]c3ccccc23)cc1	-5%	/	-3%	i	/	i
Cc1cccc(NC(=O)Cc2coc3ccc4ccccc4c23)n1	-25%	7.1µM*	-7%	i	?	i
CCC(C)(C)n1nnnc1C(C(C)C)N(CCN1CCOCC1)Cc1cc2cccc(C)c2[nH]c1=O (centres undefined)	-10%	?	-12%	15µM*	-1%	i
CCCSc1nsc(NC(=O)CC)n1	-20%	-4%	?	i	9%	i
C/C(=N/NC(=O)c1cnccn1)c1ccncc1	11%	-10%	17%	i	11%	i
Cc1ccc(C)c2sc(N3CCN(C(=O)c4ccco4)CC3)nc12	-52%	/	10µM*	i	/	i
COc1ccc(-c2nc3sc(CCNC(=O)c4ccc(C(C)(C)C)cc4)c(C)n3n2)cc1	-21%	/	?	i	/	i
O=C(Cc1cccs1)NCCS(=O)(=O)N1CCN(c2ccccc2)CC1	-11%	0%	0%	i	-7%	i
CC1(C(=O)NS(=O)(=O)c2ccccc2C(F)(F)F)CCN1C(=O)c1cccc(F)c1 (centres undefined)	-2%	12%	21%	i	13%	i
CC(=O)Nc1ccc(NC(=O)Cn2nc([N+](=O)[O-])c(Br)c2C)cc1	1%	5%	1%	i	3%	i
CC1CC(=O)N(CC(=O)NCc2ccco2)c2ccccc2S1 (centres undefined)	16%	-22%	6%	i	10%[9.24 µM]	i
SMILES	HepG2 viability	HT1080 IDH1KD tx	TGFb inhibitor	KB-V1 MDR tox	HT1080NT lethal	KB-3-1 tox
O=C(C(=O)N1CCC(Cc2ccccc2)CC1)c1cccc(Br)c1	/	?	/	?	1%	i
CC(C)(C)OC(=O)N1CCC(c2c(C(=O)N3CCN(c4ccccn4)CC3)cnn2-c2cccc(F)c2)CC1	5%	/	0%	i	/	i
COc1ccc(CNc2ccc(Br)cc2)cc1	-92%	-8%	-16%	i	-3%	i
O=c1c2c3c(sc2n(Cc2ccc(F)cc2Cl)c(=O)n1-c1ccc(Cl)cc1)CCC3	1%	/	12%	i	/	i
CN(C)S(=O)(=O)c1ccc(N2C(=O)CC2(/C=C/c2ccccc2)C(=O)NC2CCCC2)cc1 (centres undefined)	4%	-9%	-1%	5.2µM*	2%	i
COc1ccc(-c2nc3ccc(NS(=O)(=O)c4ccc(C)cc4)cc3o2)cc1	-80%	/	?	i	/	i
COC(=O)c1ccc(NC(=S)NC(=O)c2c(Cl)cnn2C)cc1	-20%	16%	-8%	i	4%	i
CC(C)Sc1nc2ccccc2n1CC(=O)NCc1ccc2c(c1)OCO2	0%	-5%	-4%	15µM*	9%	i
O=C(CNc1cccc(C(F)(F)F)c1)N/N=C/c1cccc(Br)c1	-91%	15%	0%	i	22%	i
O=C(N/N=C/c1cc([N+](=O)[O-])ccc1Cl)c1cnccn1	-2%	?	-10%	i	4.1µM*	2.6µM*
Cc1ccc(N(Cc2ccc([N+](=O)[O-])cc2)C(=O)c2ccco2)cc1C	-10%	-8%	-1%	10µM*	-2%	i
Cc1ccc2c(C(=O)CCl)c(C)[nH]c2c1	-96%	21µM*	?	?	?	13µM*
O=C(c1ccco1)N1CCN(CCCCOc2cccc3ccccc23)CC1	7.9µM*	-10%	?	?	-7%	?
COc1cc(-c2coc3c(C(=O)Nc4ccc(C(C)C)cc4)cccc23)ccc1O	-61%	21µM*	?	i	?	i
CC(C)NC(=O)c1ccccc1-c1ccccc1	11%	6%	9%	i	5%	i
CNCCCC1c2ccccc2C=Cc2ccccc21	-33%	23µM*	25%	?	18µM*	i
CN1C(=O)c2cccc3c(Cl)ccc(c23)C1=O	-23%	8%[9.24 µM]	0%	i	2%	i
